MsrA act: bovine MsrA enzyme activators, primary screen, biochemical, absorbance, HTS. purified bovine MsrA, absorbance read-out. AID 602163, 2012. actives 0.3% (n = 360,000). activation, % at 10.6 µM; in the data active = activation above about 7.5%
PKA-R2B act: activators of PKA-R2B holoenzyme, primary screen, biochemical, fluorescence polarization, Cy5-IP20, human | actives 0.079% (n = 340,000) | AID 504700, 2011 | PKA-R2B holoenzyme dissociation; R2B truncated from residue 108, S112A mutant; 0% DMSO only, 100% 113 µM cGMP | activation, % at 11.4 µM;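 active = activation above a cutoff set at the mean over all compounds plus 3 SD, cut at about 18% in these data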;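 also: higher means more holoenzyme dissociation and a rise in polarization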
Target sequence (P31323 whole entry, looked up, other chains not shown, the tested form may be a part): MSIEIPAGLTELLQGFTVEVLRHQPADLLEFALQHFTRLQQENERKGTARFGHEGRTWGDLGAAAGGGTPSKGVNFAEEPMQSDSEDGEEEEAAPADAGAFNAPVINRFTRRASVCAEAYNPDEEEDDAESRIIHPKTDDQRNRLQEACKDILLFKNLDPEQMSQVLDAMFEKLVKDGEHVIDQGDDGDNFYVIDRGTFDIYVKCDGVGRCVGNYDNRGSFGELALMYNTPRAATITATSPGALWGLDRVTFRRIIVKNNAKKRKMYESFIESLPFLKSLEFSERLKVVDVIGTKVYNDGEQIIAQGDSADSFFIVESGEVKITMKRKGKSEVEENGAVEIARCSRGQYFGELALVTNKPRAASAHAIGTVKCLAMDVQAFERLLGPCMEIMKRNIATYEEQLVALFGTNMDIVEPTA
PKA-R1A act: activators of PKA-R1A holoenzyme, primary screen, biochemical, fluorescence polarization, Cy5-IP20, bovine R1A, mouse PKAc | cAMP-dependent protein kinase type I-alpha regulatory subunit (Bos taurus) + … | PKA-R1A dissociation; scaled: DMSO 0%, 113 µM cGMP 100% | activation, % at 11.4 µM | actives 0.083% (n = 340,000) | AID 504707, 2011;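 active = percent activation above the mean of all tested compounds plus 3 SD, cut at about 19% in these data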;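 also: higher means more PKAc released from R1A so a rise in polarization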
MsrA inh: bovine MsrA enzyme inhibitors, primary screen, biochemical, absorbance, HTS. actives 0.75% (n = 360,000). Methionine sulfoxide reductase A (Bos taurus). purified bovine MsrA, absorbance read-out. inhibition, % at 15.5 µM
MsrA conf: bovine MsrA inhibitors, retest, confirmation, biochemical, absorbance, HTS | inhibition, % at 15.5 µM | shares compounds with MsrA inh | actives 41% (n = 2,300) | AID 651822, 2012 | purified bovine MsrA, absorbance read-out;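 also: coupled to thioredoxin reductase with NADPH and selenocystamine and DMSO as substrate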
Large screens that a line does not name were inactive (follow-up assays come after a bar, where shown). Hits are enriched below; roughly 1.1% of the tested compounds scored in any of these assays. Rule as the data show it, unless noted: active = inhibition above about 4.5%; inactive = the rest.

COc1cc(C(C#N)N2N=C(c3ccccc3)CC2c2ccccc2)ccc1O (stereo unspecified)	MsrA inh 4.7 | MsrA conf inactive
O=C(O)c1ccc(N/N=C/c2cccc(F)c2)cc1	MsrA inh 6.8 | MsrA conf 6.7
COc1ccc(CNC(=O)[C@@H](Cc2ccccc2)NC(=O)[C@H]2O[C@@H](n3cnc4c(=O)[nH]c(N)nc43)[C@H](O)[C@@H]2O)cc1	none (no result: MsrA act, PKA-R2B act, PKA-R1A act)
Cc1cc2c(c(=O)o1)[C@@]1(C(=O)N(C)c3cc(Br)ccc31)C1=C(CCCC1=O)O2	none (no result: MsrA act, PKA-R2B act, PKA-R1A act)
CCCCOCCCNC(=O)C[C@H]1C[C@@]2(C(=O)OC)C(=C[C@H](C(C)C)O[C@@H]2C2CC2)N(Cc2ccccc2)C1=O	none (no result: MsrA act, PKA-R2B act, PKA-R1A act)
O=C(N/N=C/c1ccc([N+](=O)[O-])cc1)c1cc(-c2ccc3c(c2)OCO3)n[nH]1	none
Cn1cccc1/C=N/NC(N)=S	MsrA inh 7.4 | MsrA conf inactive
COc1cc(/C=N/Nc2cc(C)nc(NS(=O)(=O)c3ccc(C)cc3)n2)ccc1O	MsrA inh 5.5 | MsrA conf 5.7
Cc1ccc(C(=O)N/N=C\c2ccc(Br)o2)o1	MsrA inh 6.4 | MsrA conf 6.7
CC1CCc2c(sc(NC(=O)c3ccco3)c2C(=O)O)C1 (stereo unspecified)	MsrA inh 5.8 | MsrA conf 4.7
COc1cc(/C=N/NC(=O)c2cc(-c3ccccc3Cl)nc3ccccc23)cc(OC)c1O	none
COC(=O)c1cc(S(=O)(=O)NCC2CCN(C(=O)C(=O)c3cc4ccccc4o3)CC2)cs1	none (no result: MsrA act, PKA-R2B act, PKA-R1A act)
CCOC(=O)CC(C)(C)/C(C)=N/Nc1ccc([N+](=O)[O-])cc1[N+](=O)[O-]	MsrA inh 9.8 | MsrA conf 13
CCOC(=O)CSc1ncnc2c1nnn2-c1ccc(F)cc1	none
Cc1cc(C)nc(NC(=O)c2cnc3sccn3c2=O)n1	MsrA inh 5.5 | MsrA conf 4.7
Cc1cc(N/N=C/c2ccco2)c2ccccc2n1	none
CC(=O)c1ccc(-c2ccc(C(=O)NC3CC(C)(C)NC(C)(C)C3)o2)cc1	MsrA inh 5.4 | MsrA conf 5.3
C[C@@H]1CN([C@H](C)CO)C(=O)c2cc(Br)cnc2O[C@H]1CN(C)C(=O)c1ccc(F)cc1	none (no result: MsrA act, PKA-R2B act, PKA-R1A act)
COc1cccc(NC(=O)COc2cccc3c2CCNC3=O)c1	none
S=c1[nH]nc(-c2ccccc2)n1/N=C/C=C/c1ccco1	MsrA inh 5.7 | MsrA conf 6.2
COc1cccc(CNC(=O)[C@H]2CCCN2C(=O)[C@H]2CCCN2C(=O)c2ccc(F)cc2F)c1	none (no result: MsrA act, PKA-R2B act, PKA-R1A act)
CCN(CC(=O)N1CCOCC1)S(=O)(=O)c1ccc(F)cc1	none
CC(C)(C)C1=CC(CC(N)=O)(C(C)(C)C)OC1=O (stereo unspecified)	none (no result: MsrA act, PKA-R2B act, PKA-R1A act)
Cc1cccc(C(=O)N/N=C2\CS(=O)(=O)N(C)c3ccsc32)c1	none
COc1ccc(C(=O)CC(SCC(NC(C)=O)C(=O)O)c2ccc(Cl)cc2)cc1OC (stereo unspecified)	none
Cn1cc(/C=C(\NC(=O)c2ccccc2)C(=O)NCCCN2CCOCC2)c2ccccc21	MsrA inh 6.8 | MsrA conf 5.3
O=C(NCc1ccccc1)[C@@H]1CCCN1C(=O)[C@H]1CCCN1C(=O)c1ccc(F)cc1	none (no result: MsrA act, PKA-R2B act, PKA-R1A act)
COc1ccc(/C=N/Nc2nc(C)nc(N)n2)cc1	MsrA inh 4.7 | MsrA conf inactive
COC(=O)C1=C(C)N(C)C(=NCC2CC2)NC1c1ccc(F)cc1 (stereo unspecified)	none (no result: MsrA act, PKA-R2B act, PKA-R1A act)
COCCCNC(=O)C[C@H]1C[C@@]2(C(=O)OC)C(=C[C@H](C(C)(C)C)O[C@@H]2C)N(CCC2=CCCCC2)C1=O	none (no result: MsrA act, PKA-R2B act, PKA-R1A act)
CCNc1nc(NCC)nc(N/N=C/c2ccc(OC)cc2)n1	none (no result: PKA-R2B act, PKA-R1A act)
CC(=O)C(Sc1ncnc2c1nnn2-c1ccc(F)cc1)C(=O)N(C)C (stereo unspecified)	MsrA inh 5.7 (no result: MsrA act, PKA-R2B act, PKA-R1A act) | MsrA conf inactive
Cc1c(N2C(=O)CS/C2=N\N=C\c2ccc(Cl)cc2)c(=O)n(-c2ccccc2)n1C	none
Cc1cccc(NC(=O)CNC(=O)[C@@H](Cc2ccccc2)NC(=O)[C@H]2O[C@@H](n3ccc(N)nc3=O)[C@H](O)[C@@H]2O)c1C	none (no result: MsrA act, PKA-R2B act, PKA-R1A act)
O=[N+]([O-])c1ccc(Nc2ccccc2)c2nonc12	MsrA inh 5.8 | MsrA conf inactive
COc1ccccc1NS(=O)(=O)c1ccc(N/N=C(\C)C(C)C)c([N+](=O)[O-])c1	MsrA inh 9.2 (no result: MsrA act) | MsrA conf inactive
COc1ccc(N=C2C(=O)N3c4c(cccc42)C(C)=CC3(C)C)cc1	none
COc1cccc(-c2cc3c(-n4cccc4)ncnc3o2)c1	MsrA inh 5.5 | MsrA conf inactive
N#C/C(=C(/O)CN1CCOCC1)c1nc2ccccc2s1	MsrA inh 4.8 | MsrA conf inactive
CCN(CC)Cc1c(O)ccc2cc(-c3nc4ccccc4n3C)c(=O)oc12	none
CC1CC(C)C[N+](=C2C=C(N3CCCC3)CC(C)(C)C2)C1 (stereo unspecified)	MsrA inh 5.8 | MsrA conf inactive
O=C(NC(=S)NCCCN1CCOCC1)c1ccco1	MsrA inh 5.8 | MsrA conf inactive
COc1ccc(C(=NNc2ccccc2C(=O)O)c2ccc(OC)cc2)cc1	MsrA inh 5.1 | MsrA conf inactive
COc1cc(/C=N/Nc2ccc(S(N)(=O)=O)cc2)cc(OC)c1OC	MsrA inh 5.6 | MsrA conf 6.3
O=C1c2ccc3c4c(ccc(c24)C(=O)N1NC(=O)C(F)(F)F)CC3	none
CNc1nc(N)c([N+](=O)[O-])c(NCCO)n1	MsrA inh 5.0 | MsrA conf inactive
COC(=O)[C@]1(CC(C)C)NC=C(C(=O)c2ccccc2)[C@@H]1c1cccs1	none (no result: MsrA act, PKA-R2B act, PKA-R1A act)
CCOC(=O)/C(C#N)=C1/C=CN(C)C(C)=N1	MsrA inh 6.6 | MsrA conf 6.0
C/C(=N\Nc1ccc([N+](=O)[O-])cc1[N+](=O)[O-])C(C)C(C)C (stereo unspecified)	MsrA inh 16 | MsrA conf 14
COc1cc([N+](=O)[O-])ccc1NC(=S)NNC(=O)c1ccc2c(c1)OCO2	MsrA inh 4.7 | MsrA conf inactive
COc1cccc(-c2cc(C(=O)N/N=C/c3cccc(OC)c3OC)c3ccccc3n2)c1	none
COc1ccc(/C=N/NC(=S)Nc2cccc(C(=O)O)c2)cc1	none
Cc1ccn2c(C(=O)N/N=C\c3cccs3)c(C)nc2c1	MsrA inh 7.4 | MsrA conf 5.8
CCc1nnc(NC(=O)c2ccncc2)s1	MsrA inh 5.6 | MsrA conf inactive
COC(=O)C1CCC(=O)N1C(c1ccc(OC)cc1)c1cc(OC)c(OC)c(OC)c1 (stereo unspecified)	none
Cc1nc2ccccc2c(=O)n1/N=C/c1cn(-c2ccccc2)nc1-c1cccs1	MsrA inh 14.0 | MsrA conf 4.9
Cc1cc(=O)[nH]c(SCC(=O)NCc2ccc3c(c2)OCO3)n1	none
CSc1c(N(C)C)c(=O)c1=S	MsrA inh 5.2 (no result: MsrA act, PKA-R2B act, PKA-R1A act) | MsrA conf inactive
N#C/C(=C(\O)Cc1ccccc1)c1nc2ccccc2[nH]1	none

Screens: PubChem, The Scripps Research Institute Molecular Screening Center
